Data from the supplement of paper PMC11732987, “Enantioselective OTUD7B fragment discovery through chemoproteomics screening and high-throughput optimisation” (Communications Chemistry, 2025).

Key:
Assay in all cases: log2 ratio of Biotin-Ahx-Ub-VS probe labelling (fragment/DMSO); higher = less target engagement (more negative = stronger competition), active = hit call of the paper (q ≤ 0.05, log2 ratio ≤ -1)
Details in all cases: compound concentration: 200 uM; treatment time: 3 h
[1] = target: USP34 (UniProt Q70CQ2)
Chain of USP34 (Q70CQ2 whole entry, the tested form may be a part): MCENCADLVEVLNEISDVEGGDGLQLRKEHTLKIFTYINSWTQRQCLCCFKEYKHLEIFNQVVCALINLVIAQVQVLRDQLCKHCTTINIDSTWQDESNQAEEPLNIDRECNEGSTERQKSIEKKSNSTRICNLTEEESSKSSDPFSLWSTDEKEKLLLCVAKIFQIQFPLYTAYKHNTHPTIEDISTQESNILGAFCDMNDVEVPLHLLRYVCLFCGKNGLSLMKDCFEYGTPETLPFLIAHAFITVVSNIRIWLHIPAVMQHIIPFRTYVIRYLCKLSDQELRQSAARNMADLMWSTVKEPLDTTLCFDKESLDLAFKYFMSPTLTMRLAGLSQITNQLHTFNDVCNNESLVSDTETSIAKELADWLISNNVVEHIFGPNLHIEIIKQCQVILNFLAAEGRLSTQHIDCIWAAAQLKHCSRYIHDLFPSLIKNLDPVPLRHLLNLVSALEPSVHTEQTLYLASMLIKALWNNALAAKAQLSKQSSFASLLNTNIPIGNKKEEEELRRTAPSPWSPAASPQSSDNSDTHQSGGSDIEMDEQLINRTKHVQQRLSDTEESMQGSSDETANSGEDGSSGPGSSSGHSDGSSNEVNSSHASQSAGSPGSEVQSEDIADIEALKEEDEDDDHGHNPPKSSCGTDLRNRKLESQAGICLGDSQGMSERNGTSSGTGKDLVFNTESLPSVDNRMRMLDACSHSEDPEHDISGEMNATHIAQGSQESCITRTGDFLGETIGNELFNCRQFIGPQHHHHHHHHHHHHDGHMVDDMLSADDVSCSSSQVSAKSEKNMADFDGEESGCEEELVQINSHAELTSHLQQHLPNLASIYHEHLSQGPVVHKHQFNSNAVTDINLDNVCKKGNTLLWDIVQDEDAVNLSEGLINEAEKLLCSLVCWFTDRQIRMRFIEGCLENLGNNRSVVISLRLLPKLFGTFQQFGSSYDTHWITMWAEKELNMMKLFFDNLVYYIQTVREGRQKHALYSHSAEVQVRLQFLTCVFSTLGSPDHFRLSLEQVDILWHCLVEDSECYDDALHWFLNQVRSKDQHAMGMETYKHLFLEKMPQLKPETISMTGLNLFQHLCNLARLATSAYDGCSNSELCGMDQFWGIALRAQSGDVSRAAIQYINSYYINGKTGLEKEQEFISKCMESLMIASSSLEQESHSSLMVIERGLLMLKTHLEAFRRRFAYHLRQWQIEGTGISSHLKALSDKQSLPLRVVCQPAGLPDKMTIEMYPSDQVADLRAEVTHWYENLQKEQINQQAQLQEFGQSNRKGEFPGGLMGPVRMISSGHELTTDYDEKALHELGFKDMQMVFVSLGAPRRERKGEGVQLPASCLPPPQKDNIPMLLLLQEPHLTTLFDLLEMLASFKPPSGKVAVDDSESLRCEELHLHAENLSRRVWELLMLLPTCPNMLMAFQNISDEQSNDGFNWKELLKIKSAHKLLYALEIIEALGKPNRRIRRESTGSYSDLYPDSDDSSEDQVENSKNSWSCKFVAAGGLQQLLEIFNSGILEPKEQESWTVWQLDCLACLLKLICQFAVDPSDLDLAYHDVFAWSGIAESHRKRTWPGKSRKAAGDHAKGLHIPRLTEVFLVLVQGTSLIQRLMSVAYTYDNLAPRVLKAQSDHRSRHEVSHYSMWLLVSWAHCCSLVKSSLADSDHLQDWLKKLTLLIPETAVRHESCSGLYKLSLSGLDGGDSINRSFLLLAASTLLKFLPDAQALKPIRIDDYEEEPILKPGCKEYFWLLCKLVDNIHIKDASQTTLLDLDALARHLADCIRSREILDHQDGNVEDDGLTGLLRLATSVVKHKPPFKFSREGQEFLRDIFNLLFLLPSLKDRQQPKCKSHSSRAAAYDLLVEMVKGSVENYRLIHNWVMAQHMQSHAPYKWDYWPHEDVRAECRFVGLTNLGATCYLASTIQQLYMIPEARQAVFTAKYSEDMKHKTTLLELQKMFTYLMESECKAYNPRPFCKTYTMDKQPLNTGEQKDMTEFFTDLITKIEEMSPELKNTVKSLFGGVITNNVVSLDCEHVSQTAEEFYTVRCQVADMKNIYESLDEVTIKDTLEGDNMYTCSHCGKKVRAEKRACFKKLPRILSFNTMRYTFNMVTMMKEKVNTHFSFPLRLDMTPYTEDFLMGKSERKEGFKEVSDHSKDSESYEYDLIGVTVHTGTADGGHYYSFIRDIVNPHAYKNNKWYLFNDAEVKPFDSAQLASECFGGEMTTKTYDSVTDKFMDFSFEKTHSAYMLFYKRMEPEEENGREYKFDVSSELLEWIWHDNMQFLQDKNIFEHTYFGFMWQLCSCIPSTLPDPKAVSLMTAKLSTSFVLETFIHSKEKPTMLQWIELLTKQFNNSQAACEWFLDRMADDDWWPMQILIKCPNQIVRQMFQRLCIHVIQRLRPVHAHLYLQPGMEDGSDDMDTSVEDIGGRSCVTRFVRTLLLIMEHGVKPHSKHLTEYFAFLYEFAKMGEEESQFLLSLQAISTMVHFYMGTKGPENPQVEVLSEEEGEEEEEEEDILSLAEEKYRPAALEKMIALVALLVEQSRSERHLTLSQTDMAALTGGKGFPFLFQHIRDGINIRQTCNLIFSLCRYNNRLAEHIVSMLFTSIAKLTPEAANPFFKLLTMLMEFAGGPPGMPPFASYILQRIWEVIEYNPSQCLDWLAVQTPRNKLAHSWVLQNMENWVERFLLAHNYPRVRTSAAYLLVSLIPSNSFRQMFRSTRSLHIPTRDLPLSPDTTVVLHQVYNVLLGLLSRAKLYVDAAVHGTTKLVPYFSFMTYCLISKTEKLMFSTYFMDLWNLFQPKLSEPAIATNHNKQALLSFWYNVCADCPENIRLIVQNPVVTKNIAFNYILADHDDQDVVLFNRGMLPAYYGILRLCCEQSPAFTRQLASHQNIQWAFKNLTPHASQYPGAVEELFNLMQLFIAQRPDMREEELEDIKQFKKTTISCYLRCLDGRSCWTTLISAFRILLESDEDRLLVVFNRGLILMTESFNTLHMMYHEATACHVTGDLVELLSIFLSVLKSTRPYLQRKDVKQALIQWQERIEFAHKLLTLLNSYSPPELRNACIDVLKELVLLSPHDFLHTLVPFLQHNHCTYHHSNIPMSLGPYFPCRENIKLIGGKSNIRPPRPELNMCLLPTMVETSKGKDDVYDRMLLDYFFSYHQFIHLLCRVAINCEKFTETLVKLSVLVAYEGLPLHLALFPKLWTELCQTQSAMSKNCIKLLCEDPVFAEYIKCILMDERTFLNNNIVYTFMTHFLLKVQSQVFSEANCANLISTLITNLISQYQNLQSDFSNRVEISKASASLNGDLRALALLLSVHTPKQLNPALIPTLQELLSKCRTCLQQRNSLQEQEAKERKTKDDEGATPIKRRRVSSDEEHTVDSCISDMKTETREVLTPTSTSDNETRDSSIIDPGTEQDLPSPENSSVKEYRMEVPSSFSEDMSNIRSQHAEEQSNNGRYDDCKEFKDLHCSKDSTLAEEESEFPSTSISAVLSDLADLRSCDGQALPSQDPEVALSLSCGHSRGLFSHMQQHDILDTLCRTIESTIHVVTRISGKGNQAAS
Procedure, shortened: (§1)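 HEK293T lysate, 495 µg per sample in Tris/CHAPS/IGEPAL buffer with protease inhibitors, was treated in triplicate with fragment at 200 µM or vehicle for 3 h and then with Biotin-Ahx-Ub-VS at 0.5 µM final for 1 h. Labelled DUBs were NeutrAvidin-enriched, digested with LysC and trypsin, and run by diaPASEF LC-MS/MS. Spectronaut label-free quantities were global-median-normalised, and values are average log2 fragment/vehicle ratios by unpaired t-test on proteins with ≥2 unique peptides.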

[2] = target: T1, USP36 (UniProt Q9P275)
T1 sequence (whole entry): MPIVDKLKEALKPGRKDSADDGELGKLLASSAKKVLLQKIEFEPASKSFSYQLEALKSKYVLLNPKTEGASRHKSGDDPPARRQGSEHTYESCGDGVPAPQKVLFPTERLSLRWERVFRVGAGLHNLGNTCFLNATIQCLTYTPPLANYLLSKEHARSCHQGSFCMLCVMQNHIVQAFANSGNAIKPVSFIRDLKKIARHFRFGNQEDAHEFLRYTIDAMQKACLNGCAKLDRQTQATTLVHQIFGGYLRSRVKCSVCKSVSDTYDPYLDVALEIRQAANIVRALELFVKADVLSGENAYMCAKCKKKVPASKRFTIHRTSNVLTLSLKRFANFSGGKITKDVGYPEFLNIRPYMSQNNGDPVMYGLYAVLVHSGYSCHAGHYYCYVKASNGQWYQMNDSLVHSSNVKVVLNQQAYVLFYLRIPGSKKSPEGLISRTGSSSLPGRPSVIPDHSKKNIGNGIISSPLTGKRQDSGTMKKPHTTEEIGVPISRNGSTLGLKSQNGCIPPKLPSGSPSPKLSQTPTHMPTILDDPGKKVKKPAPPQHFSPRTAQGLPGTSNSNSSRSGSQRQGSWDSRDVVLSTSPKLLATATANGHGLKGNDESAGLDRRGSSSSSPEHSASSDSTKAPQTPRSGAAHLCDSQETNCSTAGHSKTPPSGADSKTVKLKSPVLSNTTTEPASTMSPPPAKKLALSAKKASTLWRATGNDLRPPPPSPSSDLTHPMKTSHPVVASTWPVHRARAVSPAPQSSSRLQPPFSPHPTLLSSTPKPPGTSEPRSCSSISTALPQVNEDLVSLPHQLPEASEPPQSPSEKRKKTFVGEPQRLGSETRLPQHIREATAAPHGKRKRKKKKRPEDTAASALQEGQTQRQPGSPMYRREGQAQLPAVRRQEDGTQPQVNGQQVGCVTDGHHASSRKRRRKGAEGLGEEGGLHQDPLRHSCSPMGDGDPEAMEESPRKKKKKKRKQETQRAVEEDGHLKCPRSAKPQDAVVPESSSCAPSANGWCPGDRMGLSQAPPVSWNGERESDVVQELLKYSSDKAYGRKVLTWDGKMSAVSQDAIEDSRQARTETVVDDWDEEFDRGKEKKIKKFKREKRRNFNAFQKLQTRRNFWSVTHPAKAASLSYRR
Procedure, shortened: as §1

[3] = target: T2, USP38 (UniProt Q8NB14)
T2 sequence (whole entry): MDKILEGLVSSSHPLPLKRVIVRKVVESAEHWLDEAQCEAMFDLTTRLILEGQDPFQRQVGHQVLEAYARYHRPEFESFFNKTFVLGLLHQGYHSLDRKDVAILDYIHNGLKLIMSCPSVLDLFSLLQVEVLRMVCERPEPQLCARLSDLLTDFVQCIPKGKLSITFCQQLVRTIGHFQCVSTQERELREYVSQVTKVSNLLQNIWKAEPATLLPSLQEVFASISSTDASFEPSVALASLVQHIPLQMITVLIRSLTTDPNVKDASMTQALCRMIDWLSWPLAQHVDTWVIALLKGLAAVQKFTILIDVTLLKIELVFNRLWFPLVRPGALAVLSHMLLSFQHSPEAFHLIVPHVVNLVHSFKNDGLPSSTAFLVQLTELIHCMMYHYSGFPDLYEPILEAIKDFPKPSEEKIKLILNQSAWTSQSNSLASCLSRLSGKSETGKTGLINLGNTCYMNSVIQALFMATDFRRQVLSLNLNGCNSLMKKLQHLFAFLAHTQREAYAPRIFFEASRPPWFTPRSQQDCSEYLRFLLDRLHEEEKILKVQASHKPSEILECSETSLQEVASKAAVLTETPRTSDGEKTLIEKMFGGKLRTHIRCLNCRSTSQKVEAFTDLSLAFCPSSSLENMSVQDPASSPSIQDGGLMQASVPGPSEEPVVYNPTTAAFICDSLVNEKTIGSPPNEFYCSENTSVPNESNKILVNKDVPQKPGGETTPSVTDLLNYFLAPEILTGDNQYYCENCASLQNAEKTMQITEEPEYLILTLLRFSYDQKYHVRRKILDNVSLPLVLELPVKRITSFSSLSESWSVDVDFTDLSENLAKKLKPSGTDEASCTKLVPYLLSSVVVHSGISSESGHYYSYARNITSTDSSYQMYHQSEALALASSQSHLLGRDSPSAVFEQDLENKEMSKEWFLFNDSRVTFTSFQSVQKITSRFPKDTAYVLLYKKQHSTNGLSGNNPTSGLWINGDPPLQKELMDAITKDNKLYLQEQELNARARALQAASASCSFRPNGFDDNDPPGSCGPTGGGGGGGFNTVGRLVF
Procedure, shortened: as §1

[4] = target: T3, USP39 (UniProt Q53GS9)
T3 sequence (whole entry): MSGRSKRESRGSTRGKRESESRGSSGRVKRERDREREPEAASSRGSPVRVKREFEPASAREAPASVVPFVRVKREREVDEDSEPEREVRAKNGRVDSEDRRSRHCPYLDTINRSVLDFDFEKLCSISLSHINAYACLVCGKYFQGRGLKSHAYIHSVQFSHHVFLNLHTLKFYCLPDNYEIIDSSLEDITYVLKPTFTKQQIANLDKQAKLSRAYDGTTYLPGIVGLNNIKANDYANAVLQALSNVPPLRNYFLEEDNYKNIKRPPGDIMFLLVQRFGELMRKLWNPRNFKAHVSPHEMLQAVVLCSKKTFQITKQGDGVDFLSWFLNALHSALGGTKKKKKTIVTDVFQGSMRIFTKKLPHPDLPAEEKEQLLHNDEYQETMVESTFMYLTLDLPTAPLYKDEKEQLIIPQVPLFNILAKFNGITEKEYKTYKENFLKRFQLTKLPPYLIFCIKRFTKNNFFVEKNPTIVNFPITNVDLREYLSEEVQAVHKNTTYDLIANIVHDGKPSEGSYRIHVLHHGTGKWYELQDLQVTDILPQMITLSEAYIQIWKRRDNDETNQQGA
Procedure, shortened: as §1

[5] = target: T4, USP4 (UniProt Q13107)
T4 sequence (whole entry): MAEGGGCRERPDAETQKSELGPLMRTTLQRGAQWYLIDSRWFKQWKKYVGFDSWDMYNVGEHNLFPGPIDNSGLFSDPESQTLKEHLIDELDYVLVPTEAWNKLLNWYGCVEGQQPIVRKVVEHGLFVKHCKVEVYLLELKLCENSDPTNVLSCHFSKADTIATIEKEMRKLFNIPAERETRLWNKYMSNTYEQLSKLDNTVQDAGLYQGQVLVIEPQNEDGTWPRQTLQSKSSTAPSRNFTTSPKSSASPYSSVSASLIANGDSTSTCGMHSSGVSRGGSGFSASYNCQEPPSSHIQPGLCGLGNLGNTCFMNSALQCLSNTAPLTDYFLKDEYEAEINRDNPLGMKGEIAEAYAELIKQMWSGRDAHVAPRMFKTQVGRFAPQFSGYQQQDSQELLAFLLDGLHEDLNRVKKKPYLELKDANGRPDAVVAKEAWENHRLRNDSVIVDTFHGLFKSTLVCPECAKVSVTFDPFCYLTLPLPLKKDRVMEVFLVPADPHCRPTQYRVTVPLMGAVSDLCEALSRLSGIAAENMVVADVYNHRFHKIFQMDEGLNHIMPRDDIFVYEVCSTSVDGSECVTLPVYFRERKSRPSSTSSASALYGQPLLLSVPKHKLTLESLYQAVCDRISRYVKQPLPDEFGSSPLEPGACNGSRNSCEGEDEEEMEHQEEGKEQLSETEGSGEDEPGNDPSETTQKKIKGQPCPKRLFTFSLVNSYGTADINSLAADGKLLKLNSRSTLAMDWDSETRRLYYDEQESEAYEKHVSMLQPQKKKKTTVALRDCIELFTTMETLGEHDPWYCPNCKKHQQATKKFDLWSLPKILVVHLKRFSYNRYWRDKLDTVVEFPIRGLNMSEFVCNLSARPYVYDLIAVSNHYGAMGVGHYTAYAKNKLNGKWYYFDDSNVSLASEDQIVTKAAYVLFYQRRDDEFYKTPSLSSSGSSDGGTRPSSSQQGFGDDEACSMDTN
Procedure, shortened: as §1

Measured: log2 ratio of Biotin-Ahx-Ub-VS probe labelling

C#Cc1cccc(NC(=O)CCl)c1
inactive: [1] -0.135 | [2] -0.00355 | [3] -0.119 | [4] 0.046 | [5] 0.0482
